Shown are actives, neighbours in structure and some others; about 3.4% of the full set was active somewhere.
APP 5'UTR act: APP 5'UTR luciferase reporter activation. actives 1% (n = 190,000). activation, % at 2 µM. SH-SY5Y APP 5'UTR luciferase reporter, luminescence; zero percent = DMSO vehicle wells;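 active = activation above a set limit, based on mean plus 3 SD of controls, cut at about 140% in these data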
hgDAF12 agonist: hgDAF-12 agonism, primary luciferase screen; HEK293 GAL4-hgDAF12 UAS-luciferase reporter, agonist luminescence; normalized to butyrate control; activation, % at 6.8 µM; actives 1.8% (n = 370,000);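 active = activation above a cutoff set at the mean of all screened compounds plus 3 SD, cut at about 10% in these data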
hcDAF12 agonist: activates DAF-12 receptor from parasite H. contortus | actives 1.4% (n = 370,000) | activation, % at 6.8 µM | AID 652067 | HEK293 hcDAF-12 lit1-tk-luc reporter, luminescence; 0% DMSO, 100% Δ7-dafachronic acid;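 active = activation above the mean of all tested compounds plus 3 SD, cut at about 5.5% in these data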
ssDAF-12 act: activators of S. stercoralis DAF-12 nuclear receptor; HEK293 ssDAF-12/GRIP1 lit1-tk-luc reporter, luminescence; % of 3 µM dafachronic acid response; activation, % at 6.8 µM; actives 1% (n = 370,000); AID 652126;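 active = activation above the mean over all tested compounds plus 3 SD, cut at about 0.9% in these data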
NF-kB neuron act: NF-kB expression increase, human neuronal cells. NF-kB reporter expression; hits give high values. fold change at 12.5 µM. actives 1.6% (n = 190,000). AID 1239; in the data active = fold change above about 3.3
Hits are given with their value; i = inactive; nt = no result shown.

SMILES | APP 5'UTR act | hgDAF12 agonist | hcDAF12 agonist | ssDAF-12 act | NF-kB neuron act
Cc1onc(-c2ccc(Cl)cc2)c1-c1ccn(S(=O)(=O)c2ccccc2)n1 | nt | i | i | i | nt
c1ccc(OCc2nc(-c3ccncc3)no2)cc1 | i | i | i | i | i
O=C(O)c1ccc(/C=C2\CCCc3c2nc2ccccc2c3C(=O)O)cc1 | nt | i | i | i | nt
C#CCOCCOCCOCCNc1nc(N2CCN(C(=O)Cn3cc(CCCN=C(N)N)nn3)CC2)nc(N2CCN(C(=O)[C@H](CCCCN)n3cc(CCCC)nn3)CC2)n1 | nt | 12 | i | i | nt
O=C(NCCc1ccccc1)C1(c2ccccc2)CC1(Cl)Cl (stereo not drawn) | i | i | i | i | 3.4
CCOn1c(=O)c(-c2cccc3ccccc23)[n+]([O-])c2ccccc21 | i | i | i | i | i
Cc1cccc(OCC(=O)Nc2cc(C)c(C)cc2O)c1 | i | i | i | i | i
Cn1c(O)c(N=Nc2ccccc2)c2ccccc21 | nt | i | i | 1.2 | nt
CS(=O)(=O)Nc1ccc(C(=O)Nc2ccc3ccccc3c2)cc1 | nt | 11 | i | 1.3 | nt
COc1ccc(NC(=O)CNC(c2ccccc2)c2ccccc2)cc1Cl | nt | i | i | i | nt
O=C(NCCc1cccs1)c1cccs1 | i | 11 | i | i | i
O=C(/C=C\Nc1ccc2c(c1)OCO2)c1ccc2c(c1)OCO2 | 197 | i | i | i | 8
O=S(=O)(/N=C(/Nc1nc2ccccc2s1)c1ccccc1)c1ccc(F)cc1 | nt | 11 | i | 0.9 | nt
C/C(=N/NC(=O)c1ccoc1C)c1ccc(NC(=O)C2CCCC2)cc1 | 161 | 15 | 6.0 | i | i
CCCCCN1CCCCC(NC(=O)c2cc(OC)c(OC)c(OC)c2)C1=O (stereo not drawn) | nt | i | i | i | nt
COC(=O)[C@H](C(C)C)N(Cc1cn(Cc2ccccc2)nn1)S(=O)(=O)c1ccc(F)cc1Br | nt | i | i | i | nt
O=C(O)CCS(=O)(=O)Cc1ccccc1Cl | i | i | i | i | i
O=C(c1ccccc1)N(CCCn1ccnc1)C(c1ccccc1)c1nc2ccccc2[nH]1 (stereo not drawn) | nt | i | i | i | nt
O=C1N(c2ccccc2)CC2CC(c3ccccc3)N3CCCC123 (stereo not drawn) | nt | i | i | i | nt
Cc1nc2ccccc2nc1OCc1cccc(Cl)c1 | i | i | i | i | i
O=C(Nc1cccc(-c2csc(Nc3ccc(Cl)cc3)n2)c1)c1ccccc1 | nt | i | i | i | nt
O=C(CSc1nnc(-c2ccccn2)n1-c1ccccc1)Nc1ccccc1-c1ccccc1 | nt | i | i | i | nt
COc1ccc(OC)c(S(=O)(=O)N(CC(=O)NC2CCC(C)CC2)c2cc(C)cc(C)c2)c1 (stereo not drawn) | nt | i | i | i | nt
COC(=O)c1[nH]c2c(c1C)C(=O)CCC2 | i | i | i | i | i
CN(C)c1ccc(C(C#N)c2ccc(Cl)cc2)nn1 (stereo not drawn) | i | i | i | i | i
SMILES | APP 5'UTR act | hgDAF12 agonist | hcDAF12 agonist | ssDAF-12 act | NF-kB neuron act
CN1CCN(c2nc3ccccc3nc2NS(=O)(=O)c2ccc(Br)cc2)CC1 | nt | i | i | i | nt
COc1ccc(S(=O)(=O)N2CCCCC2)cc1NC(=O)c1[nH]c(C)c(C(C)=O)c1C | nt | i | 6.2 | 0.9 | nt
CC(C)Sc1ccc(C(=O)Nc2ccc(F)cc2F)cn1 | i | 12 | i | i | i
O=C(Nc1ccc2cn[nH]c2c1)c1ccc(Cl)c(S(=O)(=O)N2CCOCC2)c1 | i | i | 6.5 | i | i
O=C(N/N=C/c1ccc2cccnc2c1)c1ccco1 | 166.4 | 12.3 | i | i | 3.51
COCCNc1nc2cc(-c3ccc(F)cc3)sc2c(=O)n1C | nt | 12 | i | i | nt
O=C(NNC(=S)NC(=O)c1ccccc1)c1ccc(O)cc1 | nt | i | i | i | nt
Nc1cccc(-c2nc3ccc(N)cc3s2)c1 | i | i | i | i | i
Cc1ccc(C(=O)Nc2cccc(C(=O)N/N=C/c3ccccc3F)c2)cc1 | nt | i | i | i | nt
CCOc1ccc2oc(C(=O)NC(C)(C)CC)c(C)c2c1 | i | 12.7 | i | i | i
COc1ccc(-c2csc(NC(=O)c3ccco3)n2)cc1 | 137 | i | i | i | 4.2
CN1CCc2c(C#N)c(N3CCCCC3)nc(NCc3ccccc3)c2C1 | i | i | i | i | i
COc1ccc2nc(SCC(=O)/C(C#N)=C(\C)N)[nH]c2c1 | i | i | 5.8 | i | 4.08
CC(=O)N(C)c1ccc(N=Nc2ccc3ncccc3c2)cc1 | nt | 12 | 5.7 | i | nt
CN1[C@H](Cc2ccccc2)COc2cc(N3CCSCC3)ccc2S1(=O)=O | nt | i | i | i | nt
CC(NCc1ccco1)C(=O)N1CCN(c2cccc(C(F)(F)F)c2)CC1 (stereo not drawn) | nt | i | i | i | nt
N#CCC[C@@H]1CC[C@]2(CCCN(C(=O)c3ccc4ccccc4n3)C2)O1 | nt | i | i | i | nt
CSc1ccccc1C(=O)N1CCc2ccc(NC(=O)c3ccccn3)cc2C1 | nt | 11 | i | i | nt
COc1ccc(-n2c(SCC(=O)Nc3ccc4c(c3)OCO4)nc3sc4c(c3c2=O)CCCC4)cc1 | nt | i | i | i | nt
O=C(Nc1cccc(Cl)c1)Nc1cccc(C(=O)O)c1 | nt | i | i | i | nt
O=C(OCC(=O)c1cccs1)c1ccccc1 | i | i | i | i | 5.46
CN(C)c1ccc(C=Nc2ccc(N(C)C)cc2)cc1 | 175.3 | i | i | i | i
O=S(=O)(CC1NCc2cc(F)ccc21)NC1CCCC1 (stereo not drawn) | nt | i | i | i | nt
O=C1C2C3C=CC(C3)C2C(=O)N1c1ccccc1OS(=O)(=O)c1ccccc1 (stereo not drawn) | i | i | i | i | i
CCOc1ccc(-c2csc(NC(=O)c3ccco3)n2)cc1 | nt | i | i | i | nt
SMILES | APP 5'UTR act | hgDAF12 agonist | hcDAF12 agonist | ssDAF-12 act | NF-kB neuron act
COc1ccc(C(=O)/C=C/Nc2cc(C)on2)cc1 | i | 12 | i | i | 4.3
CC1CCC/C(=N/NC(=O)c2ccccc2-n2cccc2)C1 (stereo not drawn) | i | i | 6.1 | i | i
Cc1ccnc(NC(=S)NC(=O)c2ccco2)c1 | 149 | i | i | i | 4.7
Cc1cccn2c(=O)c3cc(C(=O)NCCc4ccccc4)sc3nc12 | nt | i | i | 1.0 | nt
O=C(C1CCCN1S(=O)(=O)c1ccc([N+](=O)[O-])cc1)N1CCN(c2ccccc2)CC1 (stereo not drawn) | nt | i | i | i | nt
CC(C)(C)c1ccc(C(=O)CS(=O)(=O)c2ccccc2)cc1 | 140 | i | i | i | i
CN(C)c1cccc(/C=C2\CC3(OC(=O)c4ccc(Cl)cc4)CCCN2C3)c1 (stereo not drawn) | nt | i | i | i | nt
N/C(=N\OC(=O)CC1CCCCC1)c1ccccn1 | i | i | i | i | 4.8
O=c1cc(CN2CCc3ccccc3C2)nc2sccn12 | i | i | i | i | 3.5
CCc1ccc(/C=C2\SC(=S)N(CCCC(=O)Nc3ccc(C(=O)O)cc3)C2=O)cc1 | nt | i | 6.0 | i | nt
O=[N+]([O-])c1ccc(/C=N/Nc2ccc3ccccc3c2)o1 | i | i | 6.4 | i | i
Cc1ccc(CNC[C@@]23CO[C@H](c4ccc(Cl)cc4)N2[C@@H](c2ccc(Cl)cc2)SC3)o1 | nt | i | i | i | nt
O=C(NCCc1nc2ccccc2[nH]1)c1ccc(Br)o1 | nt | i | i | i | nt
O=C(NC(=S)NC1CCCCCC1)c1cncc(Br)c1 | i | 11 | i | i | i
O=C(Nc1ccc(F)cc1)OCc1cn(Cc2cccc(F)c2)nn1 | nt | i | i | i | nt
CC(C)(C)OC(=O)/C=C/[C@@H](CC1CCCC1)Sc1ccc(C(C)(C)C)cc1 | nt | i | i | i | nt
